According to PubChem BioAssay AID1508600 (Functional Genomics Laboratory (NCATS/FGL), 2020):
About 3,700 (7%) of roughly 53,000 sequences were called active. The sample as a whole holds a higher share of actives than the screen did. A number with no mark means an inactive call.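 The calls were made as follows: active = gene knockdowns whose robust z-score for IL-1 alpha signal is at least 2 or at most -2, so actives lie on both sides; inactive = the rest.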

Assay: Components of the Cytosolic LPS Sensing Pathway: Gene Identification via Genome-wide siRNA Screen;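 also: robust z of the log signal after scaling to non-targeting control siRNA wells of the plate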
Details: RAW264.7 macrophages, IL-1a HTRF, actives lie on both sides, screened at 100 nM (by protocol), cells primed 5 h with Pam3CSK4 first
Summary of the method: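 Knockdown: 100 nM siRNA, 48h, RAW264.7. Stimulation: Pam3CSK4 5 h, then LipidA via TransIT-TKO 24 h. Output: supernatant IL-1a HTRF, negative-control-normalized, log robust z-score; viability by CellTiter-Glo.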
Sequence CCCAAUAACAUCUUAAGAUTT against Lyn has a z-score of -0.254. Sequence CCAGCUAUACGAAGACUUCTT against Hdhd3 has a z-score of 0.0525. With GGGAAGACAAGAACAACUUTT against Pitrm1 the z-score was 0.756. Sequence GCUCUAUGGAGACCUAAAGTT against Sdha has a z-score of -0.378. For GACCUUCGACACCGACAAATT against Rtl8c, the z-score was 3.29 (active). For GGCGUGAUAGCUGGACUUATT against Eola1, the z-score was 0.439. With GGCUCAGAUUUUGUGAUUCTT against Olfr894 the z-score was -1.44. In the case of GCUAUGCAGAGGAGUAUGCTT against Duoxa1, the z-score is reported as 3.03 (active). With CCCUGUGACUCCAAAAUGATT against Dbh the z-score was -1.01. For GGCCACGUUUCUCUUCACCTT against Nyx, the z-score was -1.12. Sequence “CCUUGCAUUACUUCUAAAUTT against Aff2” has a z-score of 0.29. For CGGCAGAAGGGUUUUUAUGTT against Rnf126, the z-score was -0.365. GGACAACAUUGACAAGUUCTT against Clcn7 showed a z-score of 1.36. GGACAGCAGUUUUUACUAGTT against Mllt10 showed a z-score of 0.907. In the case of GCCACUCAUAUUGAUCCAUTT against Prss34, the z-score is reported as -2.31 (active). In the case of GGCCAAGUCUGGAAUCACUTT against Angel2, the z-score is reported as -2.42 (active). With CCAAGGACACUAUACAAAUTT against Fank1 the z-score was 0.957. For GGAUUUUUACAGAGACAUGTT against Actr6, the z-score was -0.821. GCCAUAUAAGAUUCUUGUGTT against Pi4kb gave a z-score of -0.63. For GCCAUACACAGUGGCAUAATT against Zfp811, the z-score was 0.395. GGUGGUAAUAGACAAACACTT against Ctdnep1 showed a z-score of -0.749. With GGAACUGCUAAUCAACCAUTT against Zmynd10 the z-score was -2.14 (active). With GGCAACCAGAUAUUUGUUATT against Myef2 the z-score was 0.549. With GGGACUCUUCACUUGAAAUTT against Ccl3 the z-score was -3.8e-05. Work on GGAAAUUUCAGUCGAACAGTT against Arhgap31 yielded a z-score of 0.333. Work on CCCAAAGCUAUCAUAUCAATT against Aff4 yielded a z-score of 0.508. Sequence GUACUUUCUUGAACCAGAGTT against Cacng7 has a z-score of -0.486. With GGUUGAAGGCCAAUUCAAATT against Lrrc10 the z-score was 2.94 (active). Work on GGAUAUUCCUGGACUGACATT against Rps6 yielded a z-score of -0.996. GGGAUAUCUAAUCAAAACCTT against St8sia5 gave a z-score of -0.131. With CCACUUCUCUAAGACAAUCTT against Acox3 the z-score was -0.107. With GGAGAGUCCACUAAUACUGTT against Dmrt3 the z-score was 0.217. With GCAGAUCAGAAGAAAUUUGTT against Jmy the z-score was 1.22. For GGGUUUGACAGAGAGAAGATT against Atp5g2, the z-score was -0.581. For GGGCAUUGGGAUCCUCAAUTT against Olfr139, the z-score was -0.734. GCUCAAGUUAAUCUGUUGUTT against Ywhae gave a z-score of 0.962. With GGAUGGAUGUUUGCAUAAATT against Msx2 the z-score was 5.06 (active). Work on GCAUCGCAUUUAAAUAGAATT against 4833408A19Rik yielded a z-score of 0.965. In the case of AACAUGUCCAACCUAGGCATT against Lefty1, the z-score is reported as -1.44. In the case of GCUCAGAGACAAGCAACUGTT against Kcnk7, the z-score is reported as 0.247. Sequence GGUCUUCUUCUUCAAAGCUTT against Mrpl46 has a z-score of -1.27. GGACCAAGAACCAGCAAUGTT against Defb6 gave a z-score of -0.69. In the case of CCGAAUUUCUCCUAUUGGGTT against Olfr106-ps, the z-score is reported as -0.241. CCGUUGUAUAUACCAGUAUTT against Syt1 gave a z-score of 0.218. CCUGAAAAAAUUUAUCGCCTT against Pcgf3 gave a z-score of -0.363. GCCCACCUAAACCAACAGUTT against Dap showed a z-score of 0.989. Work on GGUGUACCAGCAUAGCUGUTT against Hps5 yielded a z-score of 1.24. GGCAGGUUUGGUAACCAGATT against Fut1 showed a z-score of 0.559. Work on GGGUUGCUACUCACAAUGUTT against Syngr2 yielded a z-score of 0.244. GGAAAAAUACUCCAUAUUCTT against Enam showed a z-score of 0.0353. For CCUAUUCUUAACACCCUUGTT against Tfr2, the z-score was 0.891. Work on GGCUACUGUAGGAAGAAAUTT against Defb20 yielded a z-score of 1.7. GGCUAUGUUAAUUUGUCCCTT against Hc showed a z-score of 0.00272. GGAACUCACGCACAUAUUUTT against Net1 gave a z-score of -0.483. GGAACUAGUCUGGUGAACUTT against Apoa2 showed a z-score of -1.35. With CCUCUGUCAGUUGGUUAACTT against Mon2 the z-score was -2.33 (active). For GGUCAUCAGAAGAAUCAAGTT against Arr3, the z-score was 2.13 (active). With GGCAAGCACAAUGAUCAUUTT against Trappc11 the z-score was -2.36 (active). In the case of GGUGGACUUCAUGUAGAUUTT against Eif3m, the z-score is reported as -1.07. GGCCAGACCUUUGUGAAUGTT against Ctse gave a z-score of -1.96. In the case of GGCUACCGAGACAAUGCUUTT against Pcmtd1, the z-score is reported as 0.232. For CCCAUGUCGUGACAUCACATT against Slc26a7, the z-score was -2.93 (active). GGUUAUGCAUUACUCUCUUTT against Prkdc showed a z-score of 0.0207. Work on GGCAACUGAAUGUUUCCUATT against Nudt19 yielded a z-score of -1.41. With GCCGGAAGAUAAGGCUCAUTT against Gap43 the z-score was -2.2 (active). In the case of GGUAAUGGGAGCUAGUUUATT against 6330549D23Rik, the z-score is reported as -0.259. With CGACUAUCAGCAGCUGAAGTT against Igf1r the z-score was 5.27 (active). For CCUGUGAAGUAUAACAUCGTT against Fam234b, the z-score was -0.722. In the case of GCUGGUUAUUCUCUUAUAGTT against Cavin2, the z-score is reported as 1.97.
